Assay results taken from PubChem BioAssay (Tox21).
Records with an inconclusive call do not appear. Values without a mark were called inactive. Active and inactive are the calls of the source. Calls follow the shape of the dose curve; as a rule, active = well fitted activation curve with a large enough effect in the repeat runs; inconclusive = weak or mixed curves; inactive = flat fitted curve, though single readings scatter.

Assay: A CellTox Green Cytotoxicity Assay to monitor cytotoxicity in HEK293 cells - 8 hour (AID 1224884); also: nearly all actives have a fitted effect of over 35% in size
Conditions: CellTox Green fluorescence; series mostly up to 76.8 µM; cytotoxicity increase: at the top concentration
Source text: National Center for Advancing Translational Sciences [NCATS]
NIH Chemical Genomics Center [NCGC]
U.S. Environmental Protection Agency [EPA]
National Institutes of Environmental Health Sciences [NIEHS]
National Toxicology Program [NTP]
Cell-based models are critical for drug discovery. Determining the natural cytotoxic effects resulting from test compounds is an essential research activity. A CellTox Green Cytotoxicity Assay to monitor cytotoxicity in real time of continues cell culture during 40 hours of the compound treatment was used to screen Tox21 10K library compounds in Hek293 cells. CellTox Green Cytotoxicity Assay is a nonlytic, homogeneous, biofluorescent method to measure cytotoxicity in cell culture after experimental manipulation. The assay system uses a proprietary asymmetric cyanine dye that is excluded from viable cells but preferentially stains the dead cell's DNA. […] Viable cells produce no appreciable increases in fluorescence. Therefore, the fluorescence signal produced by the binding interaction with dead cell DNA is proportional to cytotoxicity.
The mixture of Hek293 cell suspension and reagents were dispensed at 600cells/6 ul/well in 1536-well tissue culture treated black solid bottom plates using a Multidrop dispenser. After the assay plates were incubated at a 37 C/5% CO2 incubator for 5 hours, 23 nL of compounds dissolved in DMSO, positive and negative controls was transferred to the assay plate by a pintool work station. The plates were incubated at 37 C for 40 hours. The fluorescence intensity were measured at 0h, 8h, 16h, 24h, 32h and 40h time points using ViewLux plate reader during compound treatment.
% is scaled to controls: 0 for no effect and ±100 for the full control effect.

Compared with `CC1(C)CCC(Cc2ccc(Cl)cc2)C1(O)Cn1cncn1` (stereo not given), `CC(C)(OO)c1ccccc1` is lower in “cytotoxicity increase” value: 13.5% for the first, 10.9% for the second.

Compared with `NCCCNCCCN`, `BrCCCCBr` is lower in “cytotoxicity increase” value: 16.7% for the first, 0.878% for the second.

First: ClCc1ccccc1
Second: N#CCc1ccccc1
The “cytotoxicity increase” value of the first is lower: 0.31% for the first, 0.457% for the second.

Compared with `CCCCN=C=O`, `CCCCCC[N+](=O)[O-]` is higher in “cytotoxicity increase” value: 0.433% for the first, 4.15% for the second.

Going from `C=CC(=O)OCC(C)C` to `C=CC(=O)OCC(C)O` (stereo not given), the “cytotoxicity increase” value rises from -11.5% to -8.54%.

Going from `CCCCCCCCOC(=O)c1ccc(C(=O)OCCCCCCCC)c(C(=O)OCCCCCCCC)c1` to `CCCCOC(=O)c1ccccc1C(=O)OCc1ccccc1`, the “cytotoxicity increase” value rises from 6.05% to 14.8%.

First: Cc1ccc(N)cc1C
Second: Cc1ccccc1C(=O)Nc1cccc(OC(C)C)c1
The “cytotoxicity increase” value of the first is lower: -5.79% for the first, 18.3% for the second.

First: Cl/C=C\C[N+]12CN3CN(CN(C3)C1)C2
Second: CC1CC(CC2CCC(N)C(C)C2)CCC1N (stereo not given)
The “cytotoxicity increase” value of the first is lower: 1.56% for the first, 16.9% for the second.

Compared with `CC(C)(CCl)C(=O)Cl`, `CC(=O)C(C)(C)C` is higher in “cytotoxicity increase” value: -12% for the first, 1.62% for the second.

First: C=CC(=O)NCNC(=O)C=C
Second: C=CCOC(C)=O
The “cytotoxicity increase” value of the first is lower: 2.55% for the first, 4.16% for the second.

Going from `COCC(C)N(C(=O)CCl)c1c(C)csc1C` (stereo not given) to `CCC(C)(NC(=O)c1cc(Cl)c(C)c(Cl)c1)C(=O)CCl` (stereo not given), the “cytotoxicity increase” value falls from -0.843% to -1.95%.

Compared with `CN(C)c1ccc(N(C)C)cc1`, `O=C(CBr)OCc1ccccc1` is higher in “cytotoxicity increase” value: -14.7% for the first, -2.3% for the second.

First: CCOP(=O)(OCC)O/C(=C/Cl)c1ccc(Cl)cc1Cl
Second: O=C(NC(=O)c1c(F)cccc1F)Nc1cc(Cl)c(Oc2ncc(C(F)(F)F)cc2Cl)c(Cl)c1
The “cytotoxicity increase” value of the first is lower: 11.8% for the first, 18.5% for the second.

Compared with `O=C(C(Cl)(Cl)Cl)C(Cl)(Cl)Cl`, `O=C(O)CC(Cl)C(=O)O` (stereo not given) is higher in “cytotoxicity increase” value: -10.6% for the first, 0.177% for the second.

Compared with `c1ccoc1`, `ClCCCCBr` is higher in “cytotoxicity increase” value: -5.54% for the first, 0.195% for the second.

Compared with `N#CCC#N`, `N#C/C(N)=C(/N)C#N` is lower in “cytotoxicity increase” value: -4.44% for the first, -6.1% for the second.

First: CC(Cl)Cl
Second: C=COC(C)=O
The “cytotoxicity increase” value of the first is higher: 4.23% for the first, -1.59% for the second.

Going from `CC(C)N(CCC(C(N)=O)(c1ccccc1)c1ccccn1)C(C)C` (stereo not given) to `O=C1c2ccccc2C(=O)C1C(=O)C(c1ccccc1)c1ccccc1`, the “cytotoxicity increase” value falls from -9.89% [at 35.3 µM] to -11.7% [at 35.3 µM].

Compared with `CC(O)(CS(=O)(=O)c1ccc(F)cc1)C(=O)Nc1ccc(C#N)c(C(F)(F)F)c1` (stereo not given), `Nc1ccc(N=Nc2ccc(-c3ccc(N=Nc4c(S(=O)(=O)O)cc5cc(S(=O)(=O)O)c(N=Nc6ccccc6)c(O)c5c4N)cc3)cc2)c(N)c1` is higher in “cytotoxicity increase” value: -4.76% [at 35.3 µM] for the first, 7.75% [at 35.3 µM] for the second.

With `CCOP(=O)(OCC)Oc1ccc([N+](=O)[O-])cc1` the Potency was “inactive”.

For `c1ccc(CN2CCNCC2)cc1`, the “cytotoxicity increase” value was -4.27% [at 200 µM].
